From the supplement of paper PMC11732987, “Enantioselective OTUD7B fragment discovery through chemoproteomics screening and high-throughput optimisation” (Communications Chemistry, 2025)
Unmarked numbers belong to inactive results.

What was measured:
Test in all cases: log2 ratio of Biotin-Ahx-Ub-VS probe labelling (fragment/DMSO); higher = less target engagement (more negative = stronger competition), active = hit call of the paper (q ≤ 0.05, log2 ratio ≤ -1)
Conditions in all cases: compound concentration: 200 uM; treatment time: 3 h
[1] = target: T1, USP19 (UniProt O94966)
T1 sequence (whole entry): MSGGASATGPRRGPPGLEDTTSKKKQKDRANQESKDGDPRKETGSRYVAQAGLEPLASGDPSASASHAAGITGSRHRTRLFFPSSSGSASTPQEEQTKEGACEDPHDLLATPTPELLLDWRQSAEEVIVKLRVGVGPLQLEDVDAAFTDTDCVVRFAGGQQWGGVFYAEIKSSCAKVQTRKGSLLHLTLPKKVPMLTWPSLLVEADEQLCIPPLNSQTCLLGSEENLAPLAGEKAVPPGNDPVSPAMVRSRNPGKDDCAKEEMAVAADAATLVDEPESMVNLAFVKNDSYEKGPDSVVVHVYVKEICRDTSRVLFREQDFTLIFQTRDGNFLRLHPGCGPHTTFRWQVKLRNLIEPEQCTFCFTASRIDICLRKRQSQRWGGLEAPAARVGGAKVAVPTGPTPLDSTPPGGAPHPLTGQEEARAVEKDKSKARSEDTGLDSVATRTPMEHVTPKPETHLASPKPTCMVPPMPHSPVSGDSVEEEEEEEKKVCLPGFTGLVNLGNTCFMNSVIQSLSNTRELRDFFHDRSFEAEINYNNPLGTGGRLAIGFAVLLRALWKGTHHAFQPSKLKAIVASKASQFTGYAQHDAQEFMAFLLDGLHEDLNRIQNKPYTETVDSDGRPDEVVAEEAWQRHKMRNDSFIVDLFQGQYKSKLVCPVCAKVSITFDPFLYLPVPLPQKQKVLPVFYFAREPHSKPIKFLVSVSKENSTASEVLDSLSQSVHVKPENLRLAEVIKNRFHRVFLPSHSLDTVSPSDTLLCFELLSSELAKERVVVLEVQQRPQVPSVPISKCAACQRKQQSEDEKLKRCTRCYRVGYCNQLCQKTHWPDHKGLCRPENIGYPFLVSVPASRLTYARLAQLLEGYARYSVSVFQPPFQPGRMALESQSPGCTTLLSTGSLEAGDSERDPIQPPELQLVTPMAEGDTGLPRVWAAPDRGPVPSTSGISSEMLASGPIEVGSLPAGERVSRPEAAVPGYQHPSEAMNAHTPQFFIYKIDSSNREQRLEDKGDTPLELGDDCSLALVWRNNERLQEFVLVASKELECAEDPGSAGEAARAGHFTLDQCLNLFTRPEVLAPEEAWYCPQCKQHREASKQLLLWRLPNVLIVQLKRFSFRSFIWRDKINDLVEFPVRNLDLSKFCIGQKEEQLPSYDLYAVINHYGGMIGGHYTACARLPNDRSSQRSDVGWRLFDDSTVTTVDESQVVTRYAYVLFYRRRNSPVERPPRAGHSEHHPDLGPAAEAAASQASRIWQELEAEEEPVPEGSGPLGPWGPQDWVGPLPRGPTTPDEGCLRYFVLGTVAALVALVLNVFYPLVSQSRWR
In short: (§1)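 The table lists average log2 ratios of fragment over vehicle, from an unpaired t-test on global-median-normalised Spectronaut label-free quantities. Proteins with ≥2 unique peptides were used. Samples were HEK293T lysate (495 µg) treated in triplicate with fragment at 200 µM or vehicle for 3 h, then with Biotin-Ahx-Ub-VS (0.5 µM final) for 1 h, with labelled DUBs NeutrAvidin-enriched and run by diaPASEF LC-MS/MS.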

[2] = target: T2, USP22 (UniProt Q9UPT9)
T2 sequence (whole entry): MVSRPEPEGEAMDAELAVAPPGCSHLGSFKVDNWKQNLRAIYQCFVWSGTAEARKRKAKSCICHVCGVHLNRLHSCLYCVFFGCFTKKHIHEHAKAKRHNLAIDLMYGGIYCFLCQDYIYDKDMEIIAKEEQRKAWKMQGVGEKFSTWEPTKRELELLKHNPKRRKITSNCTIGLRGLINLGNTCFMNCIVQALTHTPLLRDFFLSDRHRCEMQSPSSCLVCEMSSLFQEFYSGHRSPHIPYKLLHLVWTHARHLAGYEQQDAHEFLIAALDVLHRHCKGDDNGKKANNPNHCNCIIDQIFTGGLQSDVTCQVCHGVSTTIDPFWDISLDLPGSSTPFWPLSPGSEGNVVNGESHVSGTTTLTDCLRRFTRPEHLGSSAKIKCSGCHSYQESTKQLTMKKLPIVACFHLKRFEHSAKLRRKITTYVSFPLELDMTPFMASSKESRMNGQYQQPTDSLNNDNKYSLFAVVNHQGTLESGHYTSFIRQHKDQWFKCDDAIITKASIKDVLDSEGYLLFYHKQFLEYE
In short: as §1

[3] = target: USP24 (UniProt Q9UPU5)
Chain of USP24 (Q9UPU5 whole entry): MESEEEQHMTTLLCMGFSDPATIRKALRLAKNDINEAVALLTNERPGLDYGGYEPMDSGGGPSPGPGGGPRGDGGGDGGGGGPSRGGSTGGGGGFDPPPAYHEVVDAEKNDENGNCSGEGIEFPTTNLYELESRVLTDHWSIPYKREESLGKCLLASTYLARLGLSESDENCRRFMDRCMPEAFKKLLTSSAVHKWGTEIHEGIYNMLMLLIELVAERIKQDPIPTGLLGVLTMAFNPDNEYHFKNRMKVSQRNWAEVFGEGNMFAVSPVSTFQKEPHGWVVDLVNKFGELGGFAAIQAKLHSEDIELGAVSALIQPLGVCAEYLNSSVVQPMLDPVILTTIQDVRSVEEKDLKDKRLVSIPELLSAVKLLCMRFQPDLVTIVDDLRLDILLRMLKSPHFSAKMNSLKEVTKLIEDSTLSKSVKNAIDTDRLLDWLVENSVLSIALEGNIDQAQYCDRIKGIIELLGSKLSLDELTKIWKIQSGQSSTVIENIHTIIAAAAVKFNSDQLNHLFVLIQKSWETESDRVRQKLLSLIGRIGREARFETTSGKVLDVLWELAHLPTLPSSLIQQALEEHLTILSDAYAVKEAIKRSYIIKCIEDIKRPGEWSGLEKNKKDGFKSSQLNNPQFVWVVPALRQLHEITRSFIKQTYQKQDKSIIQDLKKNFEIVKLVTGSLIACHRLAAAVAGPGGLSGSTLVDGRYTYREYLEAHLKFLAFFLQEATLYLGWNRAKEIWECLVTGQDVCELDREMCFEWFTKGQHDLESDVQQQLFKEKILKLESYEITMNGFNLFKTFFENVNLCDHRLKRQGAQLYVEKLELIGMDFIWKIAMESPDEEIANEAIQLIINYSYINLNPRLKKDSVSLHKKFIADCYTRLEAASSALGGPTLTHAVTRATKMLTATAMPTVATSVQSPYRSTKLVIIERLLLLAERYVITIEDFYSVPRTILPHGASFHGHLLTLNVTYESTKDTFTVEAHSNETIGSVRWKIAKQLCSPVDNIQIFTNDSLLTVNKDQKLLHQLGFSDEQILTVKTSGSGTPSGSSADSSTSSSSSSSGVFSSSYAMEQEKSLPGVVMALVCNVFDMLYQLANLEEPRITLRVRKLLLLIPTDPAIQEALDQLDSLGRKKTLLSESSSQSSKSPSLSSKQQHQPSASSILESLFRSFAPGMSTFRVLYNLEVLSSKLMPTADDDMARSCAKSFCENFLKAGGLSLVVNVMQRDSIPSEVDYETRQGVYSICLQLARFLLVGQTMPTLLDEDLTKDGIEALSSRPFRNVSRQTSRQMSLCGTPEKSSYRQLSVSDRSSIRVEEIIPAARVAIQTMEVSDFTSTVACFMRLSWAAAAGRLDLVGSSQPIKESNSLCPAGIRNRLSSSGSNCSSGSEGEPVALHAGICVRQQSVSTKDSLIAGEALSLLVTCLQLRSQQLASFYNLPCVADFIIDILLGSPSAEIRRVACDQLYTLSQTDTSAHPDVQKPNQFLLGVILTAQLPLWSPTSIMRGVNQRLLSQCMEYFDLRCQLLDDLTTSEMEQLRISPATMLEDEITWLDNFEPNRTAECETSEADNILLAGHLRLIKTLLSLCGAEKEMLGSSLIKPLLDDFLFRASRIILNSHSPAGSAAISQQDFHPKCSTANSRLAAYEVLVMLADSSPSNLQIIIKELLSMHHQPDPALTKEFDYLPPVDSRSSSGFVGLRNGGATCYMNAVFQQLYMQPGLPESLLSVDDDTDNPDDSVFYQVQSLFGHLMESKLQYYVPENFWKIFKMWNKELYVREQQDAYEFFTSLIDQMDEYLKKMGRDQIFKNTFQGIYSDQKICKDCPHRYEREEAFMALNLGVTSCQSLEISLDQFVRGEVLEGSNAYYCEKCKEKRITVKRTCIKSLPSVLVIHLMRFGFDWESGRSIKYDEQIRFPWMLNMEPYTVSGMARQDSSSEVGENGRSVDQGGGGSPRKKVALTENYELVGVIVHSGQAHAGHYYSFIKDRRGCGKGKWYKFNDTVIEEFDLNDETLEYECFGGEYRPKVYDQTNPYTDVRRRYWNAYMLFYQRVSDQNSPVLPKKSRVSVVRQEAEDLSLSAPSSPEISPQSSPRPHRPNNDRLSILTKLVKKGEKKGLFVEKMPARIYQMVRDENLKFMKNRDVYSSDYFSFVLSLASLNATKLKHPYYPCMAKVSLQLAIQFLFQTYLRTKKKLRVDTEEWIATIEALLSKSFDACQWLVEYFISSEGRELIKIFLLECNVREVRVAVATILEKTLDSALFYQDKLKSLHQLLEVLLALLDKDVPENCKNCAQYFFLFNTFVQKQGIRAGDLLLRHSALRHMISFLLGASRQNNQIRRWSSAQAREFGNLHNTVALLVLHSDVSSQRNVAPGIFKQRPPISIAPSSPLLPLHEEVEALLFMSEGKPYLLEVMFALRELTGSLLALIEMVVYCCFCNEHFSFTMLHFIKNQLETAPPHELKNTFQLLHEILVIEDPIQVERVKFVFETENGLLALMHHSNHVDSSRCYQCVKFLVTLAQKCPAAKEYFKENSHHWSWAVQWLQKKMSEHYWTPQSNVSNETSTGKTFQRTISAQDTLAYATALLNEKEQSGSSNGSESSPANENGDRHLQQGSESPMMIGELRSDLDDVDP
In short: as §1

[4] = target: T3, USP25 (UniProt Q9UHP3)
T3 sequence (whole entry): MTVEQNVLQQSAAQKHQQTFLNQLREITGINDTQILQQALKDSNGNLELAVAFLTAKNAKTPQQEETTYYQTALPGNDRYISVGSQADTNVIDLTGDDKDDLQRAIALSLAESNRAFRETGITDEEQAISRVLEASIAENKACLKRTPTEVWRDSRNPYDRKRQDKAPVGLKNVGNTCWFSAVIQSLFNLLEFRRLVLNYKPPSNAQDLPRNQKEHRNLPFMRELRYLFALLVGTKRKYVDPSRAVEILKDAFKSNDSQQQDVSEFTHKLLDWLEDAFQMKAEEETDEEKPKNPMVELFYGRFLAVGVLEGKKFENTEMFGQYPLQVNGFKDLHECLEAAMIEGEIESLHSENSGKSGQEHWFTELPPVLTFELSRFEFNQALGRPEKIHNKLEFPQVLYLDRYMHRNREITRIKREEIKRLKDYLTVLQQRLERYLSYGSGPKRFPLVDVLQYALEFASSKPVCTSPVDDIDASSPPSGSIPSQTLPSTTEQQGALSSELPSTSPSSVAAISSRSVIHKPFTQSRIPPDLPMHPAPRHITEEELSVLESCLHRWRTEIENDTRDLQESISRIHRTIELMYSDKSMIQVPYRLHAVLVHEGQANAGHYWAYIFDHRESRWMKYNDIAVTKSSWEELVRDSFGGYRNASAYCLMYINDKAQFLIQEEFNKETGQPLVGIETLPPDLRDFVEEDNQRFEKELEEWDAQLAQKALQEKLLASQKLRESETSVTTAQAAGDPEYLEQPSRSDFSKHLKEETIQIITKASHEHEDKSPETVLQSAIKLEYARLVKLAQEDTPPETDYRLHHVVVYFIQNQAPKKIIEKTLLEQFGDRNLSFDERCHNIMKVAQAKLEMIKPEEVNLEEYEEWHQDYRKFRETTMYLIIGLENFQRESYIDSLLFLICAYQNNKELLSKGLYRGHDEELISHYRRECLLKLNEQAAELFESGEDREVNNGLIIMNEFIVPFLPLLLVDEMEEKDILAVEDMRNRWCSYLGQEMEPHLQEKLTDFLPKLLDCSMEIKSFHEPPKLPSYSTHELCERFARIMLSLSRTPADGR
In short: as §1

[5] = target: T4, USP28 (UniProt Q96RU2)
T4 sequence (whole entry): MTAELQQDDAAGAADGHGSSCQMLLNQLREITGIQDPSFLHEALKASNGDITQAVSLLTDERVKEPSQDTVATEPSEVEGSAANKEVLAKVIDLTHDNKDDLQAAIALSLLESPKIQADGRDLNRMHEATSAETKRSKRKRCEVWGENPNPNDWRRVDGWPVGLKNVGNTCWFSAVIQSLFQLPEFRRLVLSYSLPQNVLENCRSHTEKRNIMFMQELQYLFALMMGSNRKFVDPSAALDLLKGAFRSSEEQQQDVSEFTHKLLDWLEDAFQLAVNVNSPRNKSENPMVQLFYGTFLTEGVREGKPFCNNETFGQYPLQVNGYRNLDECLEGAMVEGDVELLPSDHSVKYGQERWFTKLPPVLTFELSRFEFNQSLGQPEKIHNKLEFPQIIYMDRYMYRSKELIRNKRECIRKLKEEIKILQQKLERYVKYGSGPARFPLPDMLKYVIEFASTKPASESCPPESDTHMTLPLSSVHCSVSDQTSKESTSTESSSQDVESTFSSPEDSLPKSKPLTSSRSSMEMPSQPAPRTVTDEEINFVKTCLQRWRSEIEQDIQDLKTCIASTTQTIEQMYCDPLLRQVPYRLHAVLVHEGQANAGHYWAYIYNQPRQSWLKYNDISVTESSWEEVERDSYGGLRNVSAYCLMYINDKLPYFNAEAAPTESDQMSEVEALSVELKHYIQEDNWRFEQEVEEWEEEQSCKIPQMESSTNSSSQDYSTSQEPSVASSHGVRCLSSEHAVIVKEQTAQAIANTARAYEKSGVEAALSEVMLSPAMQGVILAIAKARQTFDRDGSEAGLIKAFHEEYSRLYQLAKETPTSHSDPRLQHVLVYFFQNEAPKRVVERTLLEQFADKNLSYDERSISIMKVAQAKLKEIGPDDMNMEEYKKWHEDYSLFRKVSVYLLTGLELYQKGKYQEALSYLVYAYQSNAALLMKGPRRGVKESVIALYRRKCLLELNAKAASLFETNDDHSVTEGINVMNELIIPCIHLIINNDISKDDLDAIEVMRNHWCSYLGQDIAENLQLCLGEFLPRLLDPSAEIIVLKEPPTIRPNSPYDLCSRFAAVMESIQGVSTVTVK
In short: as §1

COc1ccc(Cl)cc1NC(=O)CCl
log2 ratio of Biotin-Ahx-Ub-VS probe labelling [1]: -0.52 | log2 ratio of Biotin-Ahx-Ub-VS probe labelling [2]: -0.388 | log2 ratio of Biotin-Ahx-Ub-VS probe labelling [3]: -1.54 (active) | log2 ratio of Biotin-Ahx-Ub-VS probe labelling [4]: -0.784 | log2 ratio of Biotin-Ahx-Ub-VS probe labelling [5]: -0.959
